35 molecules from PubChem BioAssay (EPA / NIEHS) can be followed below.

Inconclusive results are not listed. The source made the active and inactive calls. How the source made its calls, unless noted: active means hit-call score of the fitted dose curve at least 0.9, where 1 is the maximum; inactive means score below 0.9.

One test in a line: CCTE_Harrill_HTTr_Apoptosis_MCF7: CCTE's 6-hour Apoptosis Assessment for the High-Throughput Transcriptomics (HTTr) Platform, in MCF-7 cells cultured in DMEM + 10% fetal bovine serum, Harrill Lab (AID 2284011). The method in brief: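 Read-out: CellEvent Caspase 3/7 Green signal by high content imaging, gain-of-signal indicating apoptosis. MCF-7 cells, DMEM + 10% FBS, eight-point dilution series, 6 h exposure. Curves fitted bidirectionally relative to DMSO negative control.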
Take `COc1nn(C(=O)NS(=O)(=O)c2ccccc2OC(F)(F)F)c(=O)n1C`: the outcome was inactive.

On to `CCOP(=O)(OCC)OC(=CCl)c1ccc(Cl)cc1Cl`, for which the outcome was inactive.

On to `CN(C1CCCCC1)C1CCCCC1`, for which the outcome was inactive.

On to `CC(C=O)Cc1ccc2c(c1)OCO2` (stereo not drawn), for which the result was inactive.

As to `O=[N+]([O-])c1cccc2ccccc12`, the outcome was inactive.

In the case of `C[C@]12CC[C@@H](O)C[C@@H]1CC[C@@H]1[C@@H]2CC[C@]2(C)C(=O)CC[C@@H]12`, the outcome was inactive.

Take `CCCCCCCCCCCCCCC(Br)C(=O)O` (stereo not drawn): the result was inactive.

As for `CCN(N=O)C(N)=O`, the outcome was inactive.

On to `C[C@@H]1O[C@@H](O[C@H]2C[C@@H](O)[C@]3(CO)[C@H]4[C@H](O)C[C@]5(C)[C@@H](C6=CC(=O)OC6)CC[C@]5(O)[C@@H]4CC[C@]3(O)C2)[C@H](O)[C@H](O)[C@H]1O`, for which the outcome was inactive.

Regarding `O=S1OC[C@@H]2[C@H](CO1)[C@]1(Cl)C(Cl)=C(Cl)[C@@]2(Cl)C1(Cl)Cl` (stereo partly drawn), the result was inactive.

One may read the AC50 as the midpoint of the concentration-response curve, whichever way the signal moves. In the case of `O=C1C=CC(=O)c2ccccc21`, the AC50 is 60.4 µM (active).

In the case of `O=NN1CCOCC1`, the result was inactive.

For `C#C[C@]1(O)CC[C@H]2[C@@H]3CCC4=CC(=O)CC[C@]4(C)[C@H]3CC[C@@]21C`, the outcome was inactive.

As to `COCCl`, the result was inactive.

`CC1CC(=O)O1` (stereo not drawn): the outcome was inactive.

Regarding `C=CCc1ccccc1O`, the outcome was inactive.

With `Nc1nc(N)nc(Cl)n1`, the outcome was inactive.

Regarding `Cc1cc(SCc2sc(-c3ccc(C(F)(F)F)c(F)c3)nc2C)ccc1OCC(=O)O`, the result was inactive.

On to `O=C(N[C@H]1CN2CCC1CC2)c1ccc2c(c1)OCCO2`, for which the result was inactive.

Regarding `COCC(=O)N(c1c(C)cccc1C)[C@H](C)C(=O)OC`, the outcome was inactive.

For the molecule `OCC(c1ccc(Cl)cc1)c1ccc(Cl)cc1`, the result was inactive.

As to `Cc1cc(C(C)(C)c2ccc(O)c(C)c2)ccc1O`, the outcome was inactive.

For `CC(C)(C)c1ccc(CCOc2ncnc3ccccc23)cc1`, the result was inactive.

For `CC(C)[C@H](C(=O)OC(C#N)c1cccc(Oc2ccccc2)c1)c1ccc(OC(F)F)cc1` (stereo partly drawn), the result was inactive.

Regarding `CN(N=O)C(N)=O`, the result was inactive.

Regarding `CCOP(=S)(OCC)Oc1ccc(Cl)cc1Cl`, the result was inactive.

With `COC(=O)c1cc(Oc2ccc(Cl)cc2Cl)ccc1[N+](=O)[O-]`, the outcome was inactive.

On to `C[As+](C)(C)CC(=O)[O-]`, for which the result was inactive.

Take `Oc1c(Br)cc(Br)cc1Br`: the outcome was inactive.

Regarding `CC(O)(CS(=O)(=O)c1ccc(F)cc1)C(=O)Nc1ccc(C#N)c(C(F)(F)F)c1` (stereo not drawn), the result was inactive.

For `C1CN2CCN1CC2`, the outcome was inactive.

On to `C=CCN=C=S`, for which the result was inactive.

Regarding `O=NN1CCCCCC1`, the outcome was inactive.

For `CCCSP(=S)(OCC)Oc1ccc(SC)cc1` (stereo not drawn), the result was inactive.

Regarding `O=C(O)C1(c2ccc3c(c2)OC[C@H](Cc2ccc(-c4ccccc4)cc2)[C@H]3O)CCCC1`, the result was inactive.

The next test can be described thus: CCTE_Harrill_HTTr_CellCount_MCF7: CCTE's Cell Proliferation Assessment for the High-Throughput Transcriptomics (HTTr) Platform, Harrill Lab (AID 2284012; active means hit-call score of the fitted dose curve at least 0.9, where 1 is the maximum;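 further: cells exposed to compound for six hours; intended direction is loss of nuclei count meaning fewer cells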). The method in brief: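 MCF7 cells exposed 6 hours to an eight-point dilution series; Hoechst-stained nuclei counted by high-content imaging. Bidirectional curve fitting against DMSO baseline.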
`CC(C=O)Cc1ccc2c(c1)OCO2` (stereo not drawn): the outcome was inactive.

Take `O=[N+]([O-])c1cccc2ccccc12`: the result was inactive.

In the case of `O=C1C=CC(=O)c2ccccc21`, the AC50 was 76.2 µM (active).

With `COCCl`, the call was inactive.

As for `Cc1cc(SCc2sc(-c3ccc(C(F)(F)F)c(F)c3)nc2C)ccc1OCC(=O)O`, the molecule was classed as inactive.

Consider `Cc1cc(C(C)(C)c2ccc(O)c(C)c2)ccc1O`, for which the molecule was classed as inactive.

On to `CC(O)(CS(=O)(=O)c1ccc(F)cc1)C(=O)Nc1ccc(C#N)c(C(F)(F)F)c1` (stereo not drawn), for which the molecule was classed as inactive.

As to `O=C(O)C1(c2ccc3c(c2)OC[C@H](Cc2ccc(-c4ccccc4)cc2)[C@H]3O)CCCC1`, the outcome was inactive.
